Most compounds without a hit are left out; they make up all but 6.8% or so of the library.
Autofluor 339 – intrinsic fluorescence of library compounds, ex339/em460 – biochemical, MLSMR library, data from DPM-DC assay, artefact control, profiling panel; compound autofluorescence, ex339/em460 nm, NADH buffer; active compounds read high; 1 = no-compound wells, NADH background; 65,000 compounds, 5.5% hits; fluorescence fold increase at 10 µM;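 active means at 10 µM, mean starting fluorescence two-fold or more over control wells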;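 further: signal is the first read of a kinetic run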
Abs 340nm – compound light absorbance at 340 nm, profiling panel, artefact control, biochemical, MLSMR library, data from PS, PMK, MK assays; compound absorbance at 340 nm, fold over control; fold change at 10 µM; 65,000 tested, under 10 active; AID 708, 2007;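 active means at 10 µM dose, initial 340 nm absorbance at least 2 fold that of control wells; inactive means change under 2 fold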;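 further: initial absorbance extrapolated from kinetic A340 decline of NADH oxidation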
NADH coupling – inhibitors of PK/LDH coupling enzymes, profiling panel, artefact control, biochemical, MLSMR library | coupled PK/LDH NADH assays, four targets | IC50, µM (doses to about 10 µM), for inactives: top-dose inhibition | 65,000 compounds, 0.02% hits;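 active means single-dose screening hits from any of four coupled enzyme assays that gave an IC50 when retested across doses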;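 further: the DPM-DC format reads NADH fluorescence rather than 340 nm absorbance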
PMK inhibit – S. pneumoniae PMK inhibitors, primary screen, biochemical, mevalonate pathway, pilot trial included; phosphomevalonate kinase (Streptococcus pneumoniae D39); purified PMK, PK/LDH-coupled NADH absorbance 340 nm; inhibition, % at 10 µM; 65,000 compounds, 0.49% hits;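 active means top-ranked compounds by inhibition in the single 10 µM screen, taking a fixed number of the strongest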;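 further: 0% = full reaction with DMSO carrier and 100% = background rate without enzyme reaction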
MK inhibit – S. pneumoniae MK inhibitors, primary screen, biochemical, PK/LDH-coupled NADH absorbance. mevalonate kinase [Streptococcus pneumoniae D39]. purified MK, PK/LDH-coupled NADH absorbance 340 nm. inhibition, % at 10 µM. 65,000 compounds, 0.48% hits. AID 555, 2006;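 active means ranked among the strongest by inhibition in the single 10 µM screen, a fixed top-ranked set picked for dose follow-up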
DPM-DC inhibit – S. pneumoniae DPM-DC inhibitors, primary screen, biochemical, PK/LDH-coupled NADH fluorescence. diphosphomevalonate decarboxylase (Streptococcus pneumoniae D39). purified DPM-DC. calls only at 10 µM. 65,000 compounds, 0.49% hits. AID 556, 2006;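 active means the 320 compounds with the highest percent inhibition in the single-dose primary screen, excluding strongly autofluorescent ones, cut at about 32% in these data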;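 further: kinetic rate of NADH fluorescence loss reporting ADP formed by the decarboxylase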
Starred values were filed as active, the others as inactive; i = inactive; x = no result given; + = active, no number.

SMILES	Autofluor 339	Abs 340nm	NADH coupling	PMK inhibit	MK inhibit	DPM-DC inhibit
CCCN(CCC)CCNC(=O)C(NS(=O)(=O)c1ccc2c(c1)CCC(=O)N2)c1ccccc1 (stereo not given)	1	1	3%	12	3	i
CC(C)C(NS(=O)(=O)c1ccc2c3c(cccc13)C(=O)N2)C(=O)O (stereo not given)	2.2*	1.1	1%	0	2	x
Cc1ccc2c(CC(=O)N3CCN(S(=O)(=O)c4ccc5c(c4)OCCO5)CC3)coc2c1	1.1	1	4%	7	4	i
COc1ccc(OC)c(CC(NC(C)=O)C(=O)NC2CCN(c3nc(C)cc(C)c3C#N)CC2)c1 (stereo not given)	2.8*	1	10%	0	12	i
O=C(NC1CCCCC1)C(c1ccco1)N(Cc1cccnc1)C(=O)C1COc2ccccc2O1 (stereo not given)	1	0.98	3%	4	14	i
CC1(C)CC(=O)C(C=NCCN2CCN(CCc3ccccc3)CC2)=C(O)C1	1.1	1	3%	+	1	i
Cc1cc(-c2cccs2)n[nH]1	1.1	1.1	1%	0	0	i
CCOC(=O)c1ccc(N=CC2=C(O)CC(c3ccco3)CC2=O)cc1 (stereo not given)	1	1	1%	0	3	i
CC(C)(C)c1cc(NC(=O)c2cc(F)c(F)c(F)c2F)no1	1	0.99	1%	0	0	i
CCN(CC)C(=O)C1CCCN(C/C=C/c2ccccc2)C1 (stereo not given)	1.1	1.1	20%	14	47*	i
Fc1ccc(COc2ccc(/C=N/n3cnnc3)cc2)cc1	1.2	1.1	4%	10	3	i
CC(C)CC1(C)NC(=O)N(CCN2C(=O)c3ccccc3C2=O)C1=O (stereo not given)	0.96	1	7%	14	3	i
Cc1ccc(OC(=O)c2cccc(C(=O)Oc3ccc(C)cn3)n2)nc1	1.3	1.1	0%	0	0	i
COc1cc(OC)cc(OCC(O)Cn2ccnc2)c1 (stereo not given)	1.1	1	6%	1	17	i
Cc1c(CCC(=O)O)c(=O)oc2cc(O)ccc12	2.1*	1.1	0%	0	0	x
CC1(C)CC(=O)C(C=NCCCn2ccnc2)=C(O)C1	1.1	1	3%	0	9	i
Cc1cc(-c2ccccc2)c(C#N)c(N)n1	2.4*	1	4%	8	10	x
O=C(CN1CCOCC1)N1CCN(C(=O)CN2CCOCC2)CC1	1	0.98	2%	12	0	i
COc1ccccc1-c1cc(C2CC2)nc(N)c1C#N	2.1*	1.1	7%	7	6	x
COCCNC(=O)c1ccc2c(c1)NC(=O)CS2	1	1	12%	27*	8	i
CCCc1cc(-c2[nH]ncc2-c2ccc3c(c2)OCCCO3)c(O)cc1O	1.1	1	4%	7	5	i
CC(C)COc1ccc(-c2nnc(-c3ccncc3)o2)cc1	2.4*	1.1	16%	18	10	i
COc1ccc(CCNc2oc(-c3ccccc3OC)nc2C#N)cc1	3*	1	6%	18	16	x
COc1ccc(NC(=O)c2oc3ccccc3c2NC(=O)c2ccco2)cc1	1.2	1	1%	7	0	i
O=C1CCCC2=C1C(c1ccncc1)c1c(nc(SCc3ccccc3Cl)[nH]c1=O)N2 (stereo not given)	2.1*	1	11%	6	9	i
CCOC(=O)N1CCN(c2ncnc3c2oc2nc(C)c4c(c23)CC(C)(C)OC4)CC1	1.2	1	3%	3	5	i
Cc1c(C(=O)NCC2CCCO2)oc2ccc3c(c12)C(=O)CC(C)(C)O3 (stereo not given)	3*	1	13%	13	4	i
Cc1ccc(C2C3=C(CC(C)(C)CC3=O)NC3=C2C(=O)CC(C)(C)C3)o1	1.1	1	9%	13	10	i
O=C(NC1CCCCC1)c1cc2nc(-c3ccco3)cc(C(F)(F)F)n2n1	2.9*	1	4%	2	15	x
COc1ccccc1CNCc1cc(OC)c(OC)cc1OC	1.1	1.1	25%	22	53*	i
